Screens: PubChem BioAssay, National Center for Advancing Translational Sciences (NCATS)
In the library only some 5.7% were active in any assay of this set; here they are far more common.
DRD3 antagonist: D3 dopamine receptor (human) antagonism; P35462; D3R cells, DiscoveRx beta-arrestin luminescence, antagonist mode; active compounds read low; max response, negative = inhibition, %; hit rate 2.5% among 360,000; in the data active = max response below about -50%; inconclusive = no clear call, values can overlap the other calls
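Cells expressing the human receptor were seeded at 1500 cells/well, incubated overnight at 37 degrees C in 5% CO2, then exposed to library compounds with dopamine controls for 90 minutes at 37 degrees C before luminescent detection.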
D3 ag: agonists of human D3 dopamine receptor. P35462. D3R DiscoveRx beta-arrestin cells, luminescence, 90 min. max activation, %. hit rate 0.58% among 410,000. AID 652048; in the data active = max activation above about 30%
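Agonist-mode cell screen: cells plated at 1500/well and incubated overnight at 37 °C, then exposed to library compounds for 90 min at 37 °C. Detection reagent was added for 30–60 min at room temperature, and luminescence was read.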
GLP1R ag: activates the human GLP-1 receptor; Potency, µM (titrated, usually from 45.6 µM), actives largely listed as activators; AID 624172; hit rate 0.007% among 380,000; HEK293 GLP-1R CRE-luciferase, luminescence, 4-6 h; cells express a hypersensitive GLP-1R form
ClpP mod: qHTS Assay for Activators of ClpP; purified B. subtilis ClpP, FRET peptide cleavage, 20 min; hit rate 1.9% among 340,000; Potency, µM (series often up to 57.5 µM); AID 651965, 2013; active = well fitted falling curve with a large enough effect; inconclusive = small, poorly fitted or top-dose-only effect; inactive = no such curve, though single readings can be large or run the other way; note: the source files actives as falling curves though it sought activators and does not explain the sign; nearly all actives have a fitted effect of over 65% in size
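Buffer: 100 mM Tris/HCl pH8, 100 mM KCl, 0.05% low protease BSA, 2.5% glycerol, 0.01% Tween-20. ClpP 10 microg/mL final; 20 min RT; delta FRET normalized to ADEP and DMSO controls.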
GLP1R cytotox: cytotoxicity counter-screen for GLP-1 receptor inverse agonists | Potency, µM (highest dose often 38.3 µM), most hits filed as inhibitors | HEK293 cAMP-luciferase reporter cells, luminescence, 24 h | hit rate 0.13% among 410,000;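 note: loss of luciferase light is scored as toxicity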
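Step one: seed cells (200 cells/uL, DMEM with 10% Nu serum, 1% pen-strep). Step two: 12-hour incubation at 37 deg C. Step three: pin 23 nL compound, incubate 24 hr. Step four: add luciferase reagent, read luminescence 12 min later.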
GLP1R inv ag: acts as inverse agonist at human GLP-1 receptor. P43220. HEK293 GLP-1R CRE-luciferase, luminescence, 24 h; GLP-1R form is constitutively active. Potency, µM (top dose mostly 38.3 µM), most hits filed as inhibitors. hit rate 1.6% among 410,000; note: nearly all actives have a fitted effect of over 55% in size
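HEK293 cells stably co-expressing a cAMP-responsive luciferase reporter and constitutively active GLP-1R were seeded, incubated 12 h, then exposed to compounds for 24 h at 37 C. Luminescence was read 12 min after detection reagent; inverse agonists lower signal.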
A number is an active result; – = inactive; ? = inconclusive; · = no result given. Unless noted, calls come from the whole dose curve; as a rule, active = well fitted curve in the direction sought with a large enough effect; inconclusive = small, poorly fitted or top-dose-only effect, or another doubt; inactive = no such curve, though single readings can be large; an effect the other way counts as inactive or inconclusive.

SMILES	DRD3 antagonist	D3 ag	GLP1R ag	ClpP mod	GLP1R cytotox	GLP1R inv ag
O=C(NCc1ccccn1)c1ccc(NS(=O)(=O)c2cccc(Cl)c2)cc1	-61	–	–	–	–	–
CCCn1c2ccccc2c2cnn(CC(=O)Nc3cc(C)c(Cl)cc3OC)c(=O)c21	·	–	·	–	–	–
CCOC(=O)c1oc2cc(O)cc(C)c2c1C	–	–	–	13µM	–	–
CSCCC(c1nc2ccccc2[nH]1)n1c(=O)c(-c2cc3ccccc3[nH]2)nc2ccccc21 (configuration not stated)	–	–	·	?	–	?
CCOC(=O)c1cnc2ccc(OC(F)(F)F)cc2c1Nc1ccccc1C(=O)O	·	31	–	–	–	–
CCOC(=O)C1CCN(c2nc3c(S(=O)(=O)c4ccc(Br)cc4)nnn3c3ccsc23)CC1	·	–	·	14µM	–	–
Cc1cc(C)c2c(CC(=O)Nc3ccccc3C(F)(F)F)coc2c1	·	–	·	–	–	–
O=C(O)c1ccc2nc(-c3ccccc3)c(-c3ccccc3)nc2c1	–	–	–	22µM	–	?
CC(C)CCSc1nc(N)c(C#N)cc1C#N	–	–	–	32µM	–	–
CC(=O)c1ccc(N2C(=O)N(Cc3ccc(F)cc3)c3ccccc3S2(=O)=O)cc1	·	50	–	–	–	?
Cc1ccc(C(=O)N/C(=C/c2ccc(N(C)C)cc2)C(=O)NCC2CCCO2)cc1 (configuration not stated)	–	35	–	–	–	–
CC(=O)Nc1ccc(S(=O)(=O)Nc2nc3ccccc3nc2Nc2cccc(O)c2)cc1	–	–	–	·	–	–
COC(=O)c1ccccc1NC(=O)Cn1c(=O)n(CCCCC(=O)NCc2ccc3c(c2)OCO3)c(=O)c2ccccc21	·	–	–	–	–	–
CCN(CC)CCCN1CC(O)=C(c2nc3ccccc3s2)C1=N	–	–	–	?	–	11.2µM
COc1ccc(OC)c(S(=O)(=O)NCCc2sc(C)nc2C)c1	·	–	–	–	–	–
COC(=O)c1cc2ccccc2c([N+](=O)[O-])c1O	–	–	–	·	–	–
O=C(NC(=S)N1CCc2ccccc21)c1ccccc1Cl	?	–	–	·	?	–
Cc1ccc(/C(C#N)=C\c2ccc(N3CCOCC3)o2)cc1	-65	–	–	–	–	–
COC(=O)c1cccc(NC(=O)c2cccnc2)c1	–	–	–	14µM	–	–
CCOc1ccccc1NC(=O)c1cc(S(=O)(=O)NC2CCCC2)ccc1F	·	–	·	–	–	6.3µM
Cc1ccc(C)c(N2CCN(C(=O)Cn3c(=O)c4cccn4c4ccc(F)cc43)CC2)c1	·	–	·	–	–	–
COc1cccc(C(=O)Nn2cnnc2)c1	–	30.5	–	·	–	–
Cc1ccc(N(CC(=O)Nc2cc(Cl)ccc2Oc2ccccc2)S(C)(=O)=O)c(C)c1	–	–	–	–	–	7.1µM
CCN(CC)CCOC(=O)c1ccc(NC(=O)CCCN2C(=O)/C(=C\c3cccs3)SC2=S)cc1	-109.4	–	–	–	?	?
C(=Nc1cccnc1)c1ccnc2ccccc12	·	·	·	–	·	·
SMILES	DRD3 antagonist	D3 ag	GLP1R ag	ClpP mod	GLP1R cytotox	GLP1R inv ag
CN(c1ccccc1)c1ccc(/C=N/N2CCOCC2)cc1	-51.7	–	–	–	?	?
Cc1ccccc1-c1nc(C(=O)NCC2CCCO2)cc2c1[nH]c1ccccc12 (configuration not stated)	–	–	?	–	–	10µM
CCCCNC(=O)/C(C#N)=C/c1ccc2c(c1)OCCO2	–	–	–	25.1µM	–	–
CCOC(=O)c1c(S(=O)(=O)N2CCC(C(=O)Nc3ccc(F)cc3F)CC2)c(C)n(C)c1C	·	–	·	–	–	–
Cc1cc(-c2ccccc2)nc2[n+]1CCN2C	–	–	–	28µM	–	–
CCSc1nc2ccccc2n1C(=O)/C=C/c1ccc(OC)c(OC)c1	-51	–	–	14µM	–	?
Cc1cc(C)cc(NC(=O)C(=O)NCC(c2cccnc2)N2CCc3ccccc32)c1 (configuration not stated)	·	–	·	–	–	?
Cc1ccc(-c2nc(C(=O)NCC3CCCO3)cc3c2[nH]c2ccccc23)cc1 (configuration not stated)	–	–	–	–	?	?
COC(=O)NNC(=O)COc1ccc2ccccc2c1Br	–	–	–	25µM	–	–
CC(=O)Nc1ccc2c(c1)nc(CN1CCCC1)n2C	-50	–	–	–	–	–
O=C(c1nc[nH]c1C(=O)N1CCc2ccccc2C1)N1CCc2ccccc2C1	–	141.9	–	–	–	–
C=CCn1c(SCC(=O)Nc2ccc(C(=O)O)cc2)nc2scc(-c3ccccc3)c2c1=O	-71	–	–	–	–	–
Cc1cc(C)c(C)c(OCCOCCN2CCN(C)CC2)c1	–	–	–	–	–	?
O=C(Cn1nnc(-c2ccccc2-n2cnnn2)n1)NCc1ccccc1	-108.5	–	–	–	–	–
O=C(C1=NN(c2ccccc2)C2C(=O)N(c3ccc(Cl)cc3)C(=O)C12)c1ccccc1 (configuration not stated)	–	–	–	–	–	–
CC(=O)N1CCc2cc(Br)cc(S(=O)(=O)NCCCN3CCCC(C)C3)c21 (configuration not stated)	-59.5	–	–	–	–	–
Nc1ncnc2oc(-c3ccoc3)c(-c3ccco3)c12	·	·	·	–	·	·
CSc1nn(Cc2cccc(Cl)c2)c(N(C(C)=O)C(C)=O)c1S(=O)(=O)c1ccccc1	·	–	–	–	–	13µM
O=C(O)CC(C(=O)O)C(=Cc1ccccc1)c1ccccc1 (configuration not stated)	–	–	–	–	–	–
N=c1c(C(=O)NCc2ccc(F)cc2)cc2c(=O)n3ccccc3nc2n1Cc1cccnc1	–	–	–	7.08µM	–	–
COc1cc(OC)cc(C(=O)N[C@@H](CCSC)c2nc3ccccc3[nH]2)c1	-56	–	–	–	–	–
COc1ccc(Cl)cc1C(=O)NNC(=O)C1COc2ccccc2O1 (configuration not stated)	–	–	–	·	–	–
Cc1cc(C)cc(OCC(=O)N2CCC(c3nc4ccccc4o3)CC2)c1	·	–	·	–	–	?
